Bioassay records deposited in PubChem BioAssay by National Center for Advancing Translational Sciences (NCATS).
KDM5B inhibitor = KDM5B demethylase inhibition | 220,000 tested, 2.6% active | AID 1347165 | Q9UGL1 | Potency, µM (titrated, usually from 57.7 µM), usual class: inhibitors | KDM5B demethylase, FDH-coupled NADH fluorescence (FDH is formaldehyde dehydrogenase); active means well fitted inhibition curve with a large enough effect; further: 0% is about no effect; nearly all actives have a fitted effect of over 70% in size
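KDM5BΔAP (200 nM final) in 50 mM HEPES pH 7.5, 0.01% Tween-20 was preincubated 10 min at RT with compound over a concentration range. Substrate mix (H3K4me3 12.5 µM, α-KG 25 µM, Fe²⁺, ascorbate, NAD⁺, FDH) was added, and NADH fluorescence change over 30 min gave dose-response curves.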
The depositor's hits bear a star. The entries come from a sample that favours hits as a whole. Potency means the concentration at half of the fitted maximal effect.

What do the screens show for `O=C(CCc1ncc(-c2ccc(Cl)cc2)o1)N1CCCC(O)C1` (centres undefined)?
KDM5B inhibitor: inactive

Results for COc1ccc(NC(=O)CCc2c(C)c3ccc(OC)cc3oc2=O)c(OC)c1 ?
KDM5B inhibitor: inactive

What do the screens show for `COC[C@@H]1CN(C(=O)c2ncccc2C)C[C@H]1C(N)=O`?
KDM5B inhibitor: inactive

Results for Cc1nc(NCCC(C)C)sc1C(=O)Nc1ccccc1 ?
KDM5B inhibitor: inactive

What do the screens show for `Cc1ccc(NC2CCCN(C(=O)CCN3CCCCO3)C2)cc1C` (centres undefined)?
KDM5B inhibitor: inactive

Results for Cc1noc(C)c1S(=O)(=O)N1CCCCCCn2c(nnc2-c2ccc(F)cc2)CC1 ?
KDM5B inhibitor: inactive

What do the screens show for `c1ccc(OCc2noc(CN3CC[C@@H]4CCCC[C@H]4C3)n2)cc1`?
KDM5B inhibitor: inactive

How did COc1ccc(NC(=O)c2c(-c3ccc(OC)cc3)oc3ccc(OC)cc23)cc1 do in these assays?
KDM5B inhibitor: inactive

How did Cc1c(CC(=O)NCCCn2ccnc2)c(=O)oc2c(C)c(O)ccc12 do in these assays?
KDM5B inhibitor: inactive

Results for COc1ccc(C2Cn3cnc(-c4nc(-c5ccc(OC)c(OC)c5)no4)c3CO2)cc1 (centres undefined) ?
KDM5B inhibitor: inactive

Results for O=C(Cc1c[nH]c2ccccc12)OCc1ccc(Cl)cc1Cl ?
KDM5B inhibitor: inactive

Results for Cc1nc(C)c(C(=O)NCC2Cn3cccc3C(=O)N2C)s1 (centres undefined) ?
KDM5B inhibitor: inactive

What do the screens show for `Fc1ccc(C2Cn3nnc(-c4nc(-c5cccc(F)c5)no4)c3CO2)cc1` (centres undefined)?
KDM5B inhibitor: inactive

How did O=C1NCCCCCCN(C(=O)c2ccoc2)[C@H]2C[C@H](C(=O)N3CCN(c4ccccn4)CC3)C[C@@H]12 do in these assays?
KDM5B inhibitor: 31.6µM*

What do the screens show for `O=C(c1cc(-c2ccccc2)n[nH]1)N1CCc2c(nc(-c3ccc(F)cc3)[nH]c2=O)C1`?
KDM5B inhibitor: inactive

How did Cc1ccc(CNC(=O)Cc2nn(C)c(=O)c3ccccc23)cc1F do in these assays?
KDM5B inhibitor: inactive

How did O=C(c1cccc(Cl)c1)N1C[C@@H](CO)[C@H](c2ccccn2)C1 do in these assays?
KDM5B inhibitor: inactive

Results for COCc1cc(NCCSCc2ccccc2C)ncn1 ?
KDM5B inhibitor: inactive

Results for O=C1NCCCCCN(C(=O)c2ccoc2)[C@@H]2C[C@@H](C(=O)N3CCc4ccccc4C3)C[C@H]12 ?
KDM5B inhibitor: inactive

Results for Cc1noc(-c2ccn3c(CNC(=O)Cc4ccccc4Cl)nnc3c2)n1 ?
KDM5B inhibitor: 25.1µM*

How did COc1ccccc1-n1cc(-c2ccnc(N3CCCN(C(C)=O)CC3)n2)cn1 do in these assays?
KDM5B inhibitor: 31.6µM*

Results for COc1cc(OC)c2c(C)c(CC(=O)NCC3(N4CCN(C)CC4)CCCCC3)c(=O)oc2c1 ?
KDM5B inhibitor: inactive

How did O=C(N1CCCC1)N1CCN(C2CCNCC2)C(=O)C1 do in these assays?
KDM5B inhibitor: 50.1µM*

How did COc1cc(C(=S)N2CCN(CCO)CC2)ccc1OCc1ccc(C)cc1 do in these assays?
KDM5B inhibitor: inactive

How did CC(Oc1ccc(-c2ccc(C#N)cc2)cc1)C(=O)c1cccc(Cl)c1 (centres undefined) do in these assays?
KDM5B inhibitor: inactive

What do the screens show for `O=C1CC(c2ccccc2)N(Cc2ccccn2)CCCCCN1` (centres undefined)?
KDM5B inhibitor: inactive

Results for Cc1ccccc1Nc1cc2c(nc1-c1ccccc1)nc(C(=O)NCCN(C)C)n2C ?
KDM5B inhibitor: 35.5µM*

Results for CCN(c1ccccc1)S(=O)(=O)c1ccc(OC)c(NC(=O)c2n[nH]c(=O)c3ccccc23)c1 ?
KDM5B inhibitor: inactive

Results for Cc1cccc(S(=O)(=O)Nc2nc3ccccc3nc2Nc2ccccc2F)c1 ?
KDM5B inhibitor: inactive

What do the screens show for `COc1ccccc1-n1nc(-c2c(C)nc3scc(CC(=O)NCc4ccco4)n3c2=O)cc1C`?
KDM5B inhibitor: 28.2µM*

How did COc1ccc(-c2cc(C(=O)NC3CC3)c3c(C4CCNC4)nn(C)c3n2)cc1 (centres undefined) do in these assays?
KDM5B inhibitor: 79.4µM*

Results for CC(=O)c1c(C)[nH]c(C(=O)COc2ccc(F)c(Cl)c2)c1C ?
KDM5B inhibitor: inactive

Results for COc1ccc(-c2[nH]nc3ncc(C(=O)N4CC(O)C4)nc23)c(C)c1 ?
KDM5B inhibitor: inactive

Results for N#Cc1cccc(-c2cn3c(n2)N(C(=O)c2cccnc2)CCC3)c1 ?
KDM5B inhibitor: 35.5µM*

How did O=C(Nc1ccc2n(c1=O)C[C@H]1C[C@@H]2CN(C(=O)c2ccc(-c3ccccc3)cc2)C1)c1ccco1 do in these assays?
KDM5B inhibitor: inactive

Results for COc1ccc(-c2noc(-c3nnn4c3COC(c3ccc(F)cc3)C4)n2)cc1OC (centres undefined) ?
KDM5B inhibitor: 22.4µM*

What do the screens show for `CC1CCN(S(=O)(=O)N2CCC(C(=O)c3ccc4c(c3)OCCO4)CC2)CC1`?
KDM5B inhibitor: inactive

How did Cc1ccc2c(C(=O)NCCc3cccnc3)cc(NC(=O)C(C)C)cc2n1 do in these assays?
KDM5B inhibitor: 20µM*

How did Cc1ccc(Cn2c(SCCO)nc3c2c(=O)[nH]c(=O)n3C)cc1 do in these assays?
KDM5B inhibitor: inactive

Results for Cc1ccc(C(=O)NC[C@H]2O[C@@H](CC(=O)NCCN3CCOCC3)[C@H](O)[C@@H]2O)cc1 ?
KDM5B inhibitor: inactive

How did COc1ccc(CNc2ccc(C(=O)O)cc2C)c(OC)c1 do in these assays?
KDM5B inhibitor: inactive

What do the screens show for `COc1ccc(-c2nc3ccccc3c(C)c2CC(=O)O)cc1OC`?
KDM5B inhibitor: inactive

How did Cc1ccccc1CN1CCC2(CC1)Cc1ccccc1CNC2=O do in these assays?
KDM5B inhibitor: inactive

What do the screens show for `CN(CC(=O)Nc1ccc(C(F)(F)F)cc1)C1CCc2ccccc21` (centres undefined)?
KDM5B inhibitor: inactive

Results for COc1ccc(NC(=O)c2ccc3c(c2)NC(=O)CO3)cc1 ?
KDM5B inhibitor: inactive

How did Cc1ccc(S(=O)(=O)NC(C)C(=O)OCc2coc(-c3cccs3)n2)cc1 (centres undefined) do in these assays?
KDM5B inhibitor: inactive

How did COC1CCOC2(CCN(C(=O)NCc3ccc(F)cc3)CC2)C1 (centres undefined) do in these assays?
KDM5B inhibitor: inactive

What do the screens show for `c1ccc(CCc2nnc(CCc3ccccc3)s2)cc1`?
KDM5B inhibitor: inactive

How did CNC(=O)[C@@H]1CN(C(=O)c2cc3cc(OC)ccc3[nH]2)C[C@H]1COC do in these assays?
KDM5B inhibitor: 31.6µM*

What do the screens show for `O=C(CCNc1cccc(Br)c1)c1cc2ccccc2o1`?
KDM5B inhibitor: inactive

How did Nc1nc(Nc2cccc(F)c2)sc1C(=O)c1ccccc1Cl do in these assays?
KDM5B inhibitor: inactive

What do the screens show for `O=C(NC1CC1)C(NCc1cccc(C(F)(F)F)c1)c1ccc(F)cc1` (centres undefined)?
KDM5B inhibitor: inactive

What do the screens show for `COC(=O)c1[nH]c(C)c(/C(O)=C2\C(=O)C(=O)N(CCCn3ccnc3)C2c2cccc(OC)c2)c1C` (centres undefined)?
KDM5B inhibitor: inactive

Results for O=C(Cc1ccccc1Cl)NC1CCN(c2cc(-c3ccccc3)[nH]n2)C1 (centres undefined) ?
KDM5B inhibitor: inactive

Results for COCCCn1c(Cc2c(F)cccc2Cl)n[nH]c1=S ?
KDM5B inhibitor: inactive

How did COc1ccc(-n2nc3n(c2=O)CCN(CCC(C)C)C3)cc1 do in these assays?
KDM5B inhibitor: inactive
